# Compounds without any hit were thinned out: in the full panel of roughly 83,000, 20% have a hit.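 Compound tested at a single concentration for 48 hours in 96-well plates; a percent growth value below 10 was scored as active.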 Values without a mark were called inactive. Activity calls are given as the source filed them.
# System: IGROV1 ovarian
# Assay: NCI-60 one-dose screen, 48 h (100 = growth as untreated, 0 = no growth, -100 = all killed)
# Conditions: 10 µM
row,Structure (SMILES),growth
1,c1cncc(-c2csc(-c3c[nH]c4ccccc34)n2)c1,68.8%
2,CC(C)(C)c1ccc(S(=O)(=O)N[C@H]2CC[C@H]3[C@@H]4CCc5cc(OS(=O)(=O)O)ccc5[C@H]4CC[C@]23C)cc1,41.4%
3,Nc1nccc(OCCO)n1,107%
4,Cc1c2cnccc2c(C)c2c1c1cc(O)ccc1n2C(C)C,7.7% (active)
5,CCc1ccc(C2=NN(c3ccc(S(C)(=O)=O)cc3)C(=O)CC2)cc1,37.4%
6,COc1ccc(-c2nn(-c3cccc(Cl)c3)cc2-c2cc(-c3ccccc3)[nH]c(=O)c2C#N)cc1,49.4%
7,CC(C)(C)OC(=O)N1CCc2c(sc3ncnc(N/N=C/c4ccccc4Br)c23)C1,68.6%
8,COc1ccc(-c2nn(-c3cccc(Cl)c3)cc2-c2c(C#N)c(=O)n3[nH]c(-c4ccccc4)nc3c2C#N)cc1,108%
9,Cc1ccc(-n2c(C)nn3c(=O)c4c5c(sc4nc23)CN(C)CC5)cc1,101%
10,CCn1c(CSc2nc3ccccc3c(=O)n2CCc2ccccc2)n[nH]c1=S,93.4%
11,COc1cc2cc(Oc3ccc(NC(=O)Nc4ccc(Cl)c(Cl)c4)cc3)c(C)nc2cc1OC,18.6%
12,CCOC(=O)c1sc2ncnc(Nc3ccc4c(cnn4C(=O)Nc4ccc(C)c(Cl)c4)c3)c2c1C,97.9%
13,CN1CCc2c(sc3nc4n(-c5ccc(Cl)cc5)c(=O)[nH]n4c(=O)c23)C1,91.4%
14,COc1cc2c3c(n(C4CCN(C)CC4)c(=O)c2cc1OC)-c1cc2c(cc1C3=O)OCO2,66.9%
15,CC(C)N(CCOc1ccc(-c2nc3sccn3c2-c2ccnc(S(C)(=O)=O)n2)cc1)C(C)C,96.2%
16,N#Cc1ccc(C(=O)CSc2nccc(Nc3ccc(C(=O)O)cc3)n2)cc1,102%
17,O=C(CNc1nnc(-c2cccnc2SCc2ccccc2)s1)Nc1nc(Cl)cc(Cl)n1,96.6%
18,COc1ccc(N(C)c2ncnc3occ(C)c23)cc1,-11.1% (active)
19,N#Cc1c(-c2ccc(Cl)cc2)cc(-c2cc(O)ccc2O)nc1N,7.29% (active)
20,CN(C)CCN(Cc1ccccc1)c1ccc2ccccc2n1,95.1%
21,O=C(Nc1cc([N+](=O)[O-])c2[nH]c(=O)c3ccccc3c2c1)C(F)(F)F,93.6%
22,COc1ccc(-c2nn(-c3cccc(Cl)c3)cc2/C=C2\NC(=S)N(c3ccc(Cl)cc3)C2=O)cc1,-16.2% (active)
23,COc1ccc2c(c1)OC(N)=C(C#N)C2c1cc(OC)c(OC)c(OC)c1 (centres undefined),7.64% (active)
24,IC(I)I,103%

# System: OVCAR-3 ovarian
# Assay: as above
# Conditions: 10 µM
row,Structure (SMILES),growth
1,C=CCN(CC=C)C(=O)[C@H](CC)[C@@H]1CC[C@@H](C)[C@@H]([C@H](C)[C@@H](O)[C@@H](C)C(=O)[C@H](CC)C2O[C@]3(C=C[C@@H](O)[C@]4(CC[C@@](C)([C@H]5CC[C@](O)(CC)[C@H](C)O5)O4)O3)[C@H](C)C[C@@H]2C)O1 (some centres undefined),14.6%
2,O=C1CCn2c1c(O)c1ccccc1c2=O,118%
3,COc1ccc(-c2cc(-c3ccccc3)nc(SCCCCCCC(=O)NO)n2)cc1,67.8%
4,Cc1ccc(NC(=S)NNC(=S)Nc2ccc(C)cc2)cc1,64.5%
5,c1cncc(-c2csc(-c3c[nH]c4ccccc34)n2)c1,85.6%
6,CN(C)CCOc1cccc(-c2nc3sccn3c2-c2ccnc(S(C)(=O)=O)n2)c1,93.6%
7,CC(C)(C)c1ccc(S(=O)(=O)N[C@H]2CC[C@H]3[C@@H]4CCc5cc(OS(=O)(=O)O)ccc5[C@H]4CC[C@]23C)cc1,34.1%
8,Nc1nccc(OCCO)n1,105%
9,CC(C)c1ccc(C(C)C(=O)N(CC2=C(C(C)c3ccccn3)c3ccccc3C2)C(C)C)cc1 (centres undefined),29.7%
10,Cc1c2cnccc2c(C)c2c1c1cc(O)ccc1n2C(C)C,21.5%
11,CCc1ccc(C2=NN(c3ccc(S(C)(=O)=O)cc3)C(=O)CC2)cc1,-13.6% (active)
12,COc1cc2c(cc1NC(=O)C(Cl)Cl)-c1ccc(NC(=O)C(Cl)Cl)cc1C2,-44.6% (active)
13,COc1cc(/C=C2\CCCC3=C2NC(N)=NC3c2cc(OC)c(OC)c(OC)c2)cc(OC)c1OC (centres undefined),-17.7% (active)
14,COc1ccc(-c2nn(-c3cccc(Cl)c3)cc2-c2cc(-c3ccccc3)[nH]c(=O)c2C#N)cc1,25.8%
15,CC(C)(C)OC(=O)N1CCc2c(sc3ncnc(N/N=C/c4ccccc4Br)c23)C1,62.9%
16,COc1ccc(-c2nn(-c3cccc(Cl)c3)cc2-c2nc(N)[nH]c(=O)c2C#N)cc1,106%
17,COc1ccc(-c2cc(-c3ccc(Cl)cc3)nc(SCCCC(=O)NO)n2)cc1,-1.93% (active)
18,COc1ccc(-c2nn(-c3cccc(Cl)c3)cc2-c2c(C#N)c(=O)n3[nH]c(-c4ccccc4)nc3c2C#N)cc1,109%
19,Cc1ccc(-n2c(C)nn3c(=O)c4c5c(sc4nc23)CN(C)CC5)cc1,96.7%
20,CCn1c(CSc2nc3ccccc3c(=O)n2CCc2ccccc2)n[nH]c1=S,102%

row,Structure (SMILES),growth
1,COc1cc2cc(Oc3ccc(NC(=O)Nc4ccc(Cl)c(Cl)c4)cc3)c(C)nc2cc1OC,-10% (active)
2,CCOC(=O)c1sc2ncnc(Nc3ccc4c(cnn4C(=O)Nc4ccc(C)c(Cl)c4)c3)c2c1C,117%
3,CN1CCc2c(sc3nc4n(-c5ccc(Cl)cc5)c(=O)[nH]n4c(=O)c23)C1,106%
4,COc1cc2c3c(n(C4CCN(C)CC4)c(=O)c2cc1OC)-c1cc2c(cc1C3=O)OCO2,-72% (active)
5,CCOC(=O)CSc1nc(-c2cc(OC)ccc2OC)cc(-c2ccc(OC)cc2)c1C#N,95.4%
6,CC(C)N(CCOc1ccc(-c2nc3sccn3c2-c2ccnc(S(C)(=O)=O)n2)cc1)C(C)C,72.8%
7,N#Cc1ccc(C(=O)CSc2nccc(Nc3ccc(C(=O)O)cc3)n2)cc1,110%
8,O=C(CNc1nnc(-c2cccnc2SCc2ccccc2)s1)Nc1nc(Cl)cc(Cl)n1,106%
9,COc1ccc(N(C)c2ncnc3occ(C)c23)cc1,-39.9% (active)
10,COC(=O)C1OC1c1cc([N+](=O)[O-])ccc1OC (centres undefined),109%
11,N#Cc1c(-c2ccc(Cl)cc2)cc(-c2cc(O)ccc2O)nc1N,-17.2% (active)
12,CN(C)CCN(Cc1ccccc1)c1ccc2ccccc2n1,103%
13,COC(=O)c1c[nH]c2cc(OC(C)C)c(OC(C)C)cc2c1=O,113%
14,C=C/C(C)=C/C[C@]1(C)[C@H](C)[C@@H](OC(=O)CCC)[C@H](O)[C@@]23C(=C[C@H](OC)C[C@@H]12)[C@@H](OC(=O)CCC)O[C@H]3OC(C)=O,-86.5% (active)
15,O=C(Nc1cc([N+](=O)[O-])c2[nH]c(=O)c3ccccc3c2c1)C(F)(F)F,106%
16,Nc1nc(Cl)nc2c1ncn2C1O[C@H](CO)[C@@H](O)[C@@H]1F (some centres undefined),60.7%
17,C#CC(C)(O)[C@@H]1C[C@H](CC(=O)O)C1(C)C (some centres undefined),119%
18,COc1ccc(-c2nn(-c3cccc(Cl)c3)cc2/C=C2\NC(=S)N(c3ccc(Cl)cc3)C2=O)cc1,0.69% (active)
19,COc1ccc2c(c1)OC(N)=C(C#N)C2c1cc(OC)c(OC)c(OC)c1 (centres undefined),-39.8% (active)
20,IC(I)I,106%

# — PubChem BioAssay (NCI)
